# From PubChem BioAssay AID1347434 (National Center for Advancing Translational Sciences (NCATS), 2020)
# The campaign covered roughly 1,200 compounds. About 30 (2%) were called active. Roughly 23% stayed inconclusive and do not appear here. Calls come from the whole dose curve; as a rule, active = well fitted inhibition curve with a large enough effect; inconclusive = small, poorly fitted or top-dose-only effect; inactive = flat fitted curve, though single readings scatter. The entries come from a sample that favours actives as a whole.
# Biological target: Single-stranded DNA cytosine deaminase (Homo sapiens) (UniProt Q9GZX7)
# Sequence (Q9GZX7 whole entry, looked up): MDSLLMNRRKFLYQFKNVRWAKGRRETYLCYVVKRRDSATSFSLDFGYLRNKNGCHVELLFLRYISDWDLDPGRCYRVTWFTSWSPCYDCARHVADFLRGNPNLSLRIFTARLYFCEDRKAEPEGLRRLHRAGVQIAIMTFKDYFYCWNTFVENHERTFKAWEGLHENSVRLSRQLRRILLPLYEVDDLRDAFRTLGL
# Assay: Confirmatory qHTS assay for inhibitors of Activation Induced Cytidine Deaminase (AID): AID signals
# Settings: recombinant AID, FRET deamination/UDG coupled fluorescence, 4 h; series mostly up to 115 µM; activity, negative = inhibition: at the top concentration
# How it was run: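 Read 1 (AID) was measured at 540 ex/590 em after a 30 min NaOH step. The reaction was AID (1 uM, 4/3x stock) with UDG, compound at final 7.32 nM - 114 uM for 10 min, then DJC20/DJC23 substrate for 4 hr at room temperature. A UDG read at 560/665 serves as counterscreen.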
# % is set by controls: 0 for no effect and ±100 for the full control effect; potency is the fitted concentration of half-maximal effect.
Compound,"activity, negative = inhibition",Potency
CC(C)c1ccc(S(=O)(=O)c2cnc(SCC(=O)Nc3cccc(C(F)(F)F)c3)nc2N)cc1,-5.26% (inactive),
COC(=O)c1cc(Cl)ccc1NC(=O)CSc1ncc(S(=O)(=O)c2ccc(Br)cc2)c(=O)[nH]1,-7.72% (inactive),
FC(F)(F)c1cccc(N2CCN(Cc3nnc(-c4ccc5c(c4)OCO5)o3)CC2)c1,-14.7% (inactive),
CCOC(=O)C1CCN(c2nc3c(S(=O)(=O)c4ccccc4)nnn3c3ccsc23)CC1,-6.88% (inactive),
COc1ccc(-c2nc(CSCC(=O)N3CCN(c4cccc(C)c4C)CC3)c(C)o2)cc1OC,-11% (inactive),
COc1ccc(NCc2nc3ccccc3n2CCOc2ccccc2C)cc1,-11.3% (inactive),
Cc1ccc(Cl)cc1N1CCN(CCCNC(=O)c2ccc3nc(N4CCCCC4)sc3c2)CC1,-4.77% (inactive),
O=C(CSc1nc(-c2ccc(F)cc2)nc2c1Cc1ccccc1O2)Nc1cccc(C(=O)O)c1,,31.6 µM (active)
Cc1cccc(C)c1NC(=O)CS(=O)(=O)c1nc(-c2ccc(Cl)cc2)cn1-c1ccccc1,-7.27% (inactive),
CCc1nc2ccc(C(=O)N3CCN(c4ccc(Cl)cc4)CC3)cc2nc1CC,-22.4% (inactive),
CCOC(=O)c1ccc(NC(=O)CC2Nc3cccc4cccc(c34)NC2=O)cc1 (stereo unspecified),-7.25% (inactive),
CN(C)CCNc1ncnc2c1cnn2-c1cccc(Cl)c1,-20.9% (inactive),
CCOC(=O)C1=C(CN(CC)Cc2ccccc2)NC(=O)NC1c1ccc(OC(C)C)cc1 (stereo unspecified),-13.7% (inactive),
Cc1cccc(N2CCN(C(=O)C(C)n3nc(C)n4c(cc5occc54)c3=O)CC2)c1C (stereo unspecified),-6.52% (inactive),
COc1ccc(CN(Cc2ccco2)C(=O)COc2ccc(Cl)cc2C)cc1,-5.94% (inactive),
Cc1ccc(NC(=O)CSc2ncc(S(=O)(=O)c3ccc(C(C)C)cc3)c(=O)[nH]2)cc1C,,31.6 µM (active)
Cc1cc(-c2ccc(C)c(S(=O)(=O)N3CCCC(C)C3)c2)on1 (stereo unspecified),-12.9% (inactive),
Cc1ccc(C)c(N(C)C(=O)C2CCN(c3ncnc4c3nc3n4CCCCC3)CC2)c1,-0.379% (inactive),
Cc1ccc(CN(Cc2ccco2)C(=O)c2ccccc2Br)o1,-10.6% (inactive),
COc1ccc2c(c1)Cc1sc(NC(=O)c3cccc(C)c3)nc1-2,-15.7% (inactive),
CCCN(CCC)CCCNC(=O)c1cc2c(-c3ccc(Cl)cc3)nn(C)c2s1,-20.4% (inactive),
Cc1ccc(C(=O)Nc2ccc(S(=O)(=O)O)c3cc(S(=O)(=O)O)cc(S(=O)(=O)O)c23)cc1NC(=O)c1cccc(NC(=O)Nc2cccc(C(=O)Nc3cc(C(=O)Nc4ccc(S(=O)(=O)O)c5cc(S(=O)(=O)O)cc(S(=O)(=O)O)c45)ccc3C)c2)c1,,1.12 µM (active)
Cc1ccccc1CSc1nc2nc(C)c(Cc3ccccc3)c(C)n2n1,-17.8% (inactive),

Compound,"activity, negative = inhibition",Potency
Cn1nc(-c2ccc(C(=O)Nc3ccc(F)cc3)cc2)c2ccccc2c1=O,-28.5% (inactive),
C=Cc1ccc(CSc2nc(-c3ccc(OC)cc3)nc3c2Cc2c(CO)cnc(C)c2O3)cc1,-8.87% (inactive),
COc1ccccc1N1CCN(C(=O)c2cc3ccc4ccc(C)[nH]c4c3n2)CC1,3.08% (inactive),
CCOC(=O)c1ccc(N2C(=O)c3[nH]nc(-c4ccccc4)c3C2c2ccc(CC)cc2)cc1 (stereo unspecified),-2.39% (inactive),
CCN(CC)CCNC(=O)c1ccc2c(=O)n3nc(Nc4ccccc4)sc3nc2c1,-15.6% (inactive),
COc1ccccc1C(=O)Nc1ccc(C(=O)OCc2cc(=O)n3nc(C)sc3n2)cc1,2.56% (inactive),
O=C(c1noc2c1CCCCC2)N1CCN(c2ccc(Cl)cc2)CC1,-0.744% (inactive),
Cc1ccc2c(c1)c(=O)c(C(=O)c1ccccc1)cn2Cc1ccccc1F,-20.4% (inactive),
COc1ccc(CNCCC(c2ccccc2)c2ccc3c(c2)OCO3)cc1 (stereo unspecified),-14.1% (inactive),
COc1ccc(C(=O)Nc2nc3n(n2)C(c2ccc(Cl)cc2)C=C(c2ccccc2)N3)cc1OC (stereo unspecified),-25.4% (inactive),
COc1ccc(S(=O)(=O)N(CC(=O)NC(C)c2ccccc2)c2ccc(C)cc2)cc1OC (stereo unspecified),1.71% (inactive),
O=C1C(SCCO)=C(SCCO)C(=O)c2ccccc21,,14.1 µM (active)
COc1ccc(C)cc1NC(=O)c1c(C)oc2ncn(CC(C)C)c(=O)c12,-3.76% (inactive),
CCc1ccc(CNC(=O)c2ccc(CSc3nc4ccncc4n3Cc3ccccc3)cc2)cc1,4.54% (inactive),
Cc1ccc(C)c(N2CCN(CCCNC(=O)c3cnn(-c4ccc(F)cc4)c3C3CCN(C(=O)OC(C)(C)C)CC3)CC2)c1,-1.81% (inactive),
Cc1nc2nc(SCC(=O)N(C)Cc3ccccc3)nn2c(C)c1Cc1ccccc1Cl,-17.7% (inactive),
CCOC(=O)C1=C(CN2CCN(c3cc(C)ccc3C)CC2)NC(=O)NC1c1ccccc1 (stereo unspecified),-4.99% (inactive),
COc1cccc(Nc2cc(-c3ccccc3)nc(C)n2)c1,-3.46% (inactive),
CCC(Sc1nc2c(sc3ccccc32)c(=O)n1CCc1ccc(OC)c(OC)c1)C(=O)N(CC)CC (stereo unspecified),-18.2% (inactive),
COc1ccc(CCN2CCC(CNC(=O)c3cnn(-c4cccc(Cl)c4)c3C3CCN(C(=O)OC(C)(C)C)CC3)CC2)cc1,,31.6 µM (active)
Nc1c(S(=O)(=O)O)cc(Nc2ccc(Nc3nc(Cl)nc(Nc4ccc(S(=O)(=O)O)cc4)n3)c(S(=O)(=O)O)c2)c2c1C(=O)c1ccccc1C2=O,,20 µM (active)
CC1=Nc2cc(C(=O)N3CCC(C)CC3)ccc2Sc2ccc(Cl)cc21,-5.99% (inactive),
CCCCn1c(CNC(=O)C23CC4CC(CC(C4)C2)C3)nnc1SCC(=O)Nc1ccc(C)cc1,-19.3% (inactive),
